Measurements reported in PubChem BioAssay AID1159580 (chemical genetic matrix, 2015).
In all, about 5,500 compounds went through this assay and about 2,000 (36%) were called active. About 18% were inconclusive and are not listed. The list shows a part of the results. Values without a mark were called inactive. Rule as the data show it: active = normalized growth mostly below about 0.91 (no sharp cut-off); inconclusive = no clear call, values can overlap the other calls; inactive = mostly above about 0.92.

Assay: chemical genetic growth profiling, strain panel (AID 1159580);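 also: tested at 20 µM; growth read once vehicle control cultures reached saturation at 30 °C; 1 = growth at the plate median or of vehicle wells; lower values mean less growth of the strain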
Conditions: growth OD

## C[C@@H]1CC[C@H]2[C@@H](C)C(=O)O[C@@H]3O[C@@]4(C)CC[C@@H]1[C@]32OO4
S. cerevisiae deletion strains, locus YKL009W, strain mrt4, stronger effect = lower value
  normalized growth: 0.986
S. cerevisiae deletion strains, locus YKL068W, stronger effect = lower value
  normalized growth: 0.914 (active)
S. cerevisiae deletion strains, locus YKL085W, strain MDH1 (second series), stronger effect = lower value
  normalized growth: 0.906 (active)
S. cerevisiae deletion strains, locus YKL085W, strain MDH1, stronger effect = lower value
  normalized growth: 0.906 (active)
S. cerevisiae deletion strains, locus YKL160W, strain elf1, stronger effect = lower value
  normalized growth: 0.874 (active)
S. cerevisiae deletion strains, locus YKL190W, strain CNB1, stronger effect = lower value
  normalized growth: 0.856 (active)
S. cerevisiae deletion strains, locus YKR001C, strain vps1, stronger effect = lower value
  normalized growth: 0.692 (active)
S. cerevisiae deletion strains, locus YKR026C, strain gcn3, stronger effect = lower value
  normalized growth: 0.953
S. cerevisiae deletion strains, locus YKR091W, strain srl3, stronger effect = lower value
  normalized growth: 0.949
S. cerevisiae deletion strains, locus YLL001W, strain dnm1, stronger effect = lower value
  normalized growth: 0.824 (active)
S. cerevisiae deletion strains, locus YLL026W, stronger effect = lower value
  normalized growth: 0.876 (active)
S. cerevisiae deletion strains, locus YLL041C, strain sdh2, stronger effect = lower value
  normalized growth: 0.946
S. cerevisiae deletion strains, locus YLR027C, strain aat2, stronger effect = lower value
  normalized growth: 0.865 (active)
S. cerevisiae deletion strains, locus YLR039C, strain RIC1, stronger effect = lower value
  normalized growth: 0.353 (active)
S. cerevisiae deletion strains, locus YLR058C, strain SHM2, stronger effect = lower value
  normalized growth: 0.852 (active)
S. cerevisiae deletion strains, locus YLR102C, strain apc9, stronger effect = lower value
  normalized growth: 0.94
S. cerevisiae deletion strains, locus YLR113W, strain HOG1, stronger effect = lower value
  normalized growth: 0.698 (active)
S. cerevisiae deletion strains, locus YLR221C, strain rsa3, stronger effect = lower value
  normalized growth: 0.812 (active)
S. cerevisiae deletion strains, locus YLR258W, strain gsy2, stronger effect = lower value
  normalized growth: 0.918
S. cerevisiae deletion strains, locus YLR262C, strain YPT6 (second series), stronger effect = lower value
  normalized growth: 0.375 (active)
S. cerevisiae deletion strains, locus YLR262C, strain YPT6, stronger effect = lower value
  normalized growth: 0.364 (active)
S. cerevisiae deletion strains, locus YLR268W, strain sec22, stronger effect = lower value
  normalized growth: 0.822 (active)
S. cerevisiae deletion strains, locus YLR320W, strain mms22, stronger effect = lower value
  normalized growth: 0.674 (active)
S. cerevisiae deletion strains, locus YLR330W, strain CHS5, stronger effect = lower value
  normalized growth: 0.879 (active)
S. cerevisiae deletion strains, locus YLR342W, strain FKS1 (second series), stronger effect = lower value
  normalized growth: 0.82
S. cerevisiae deletion strains, locus YLR342W, strain FKS1, stronger effect = lower value
  normalized growth: 0.885 (active)
S. cerevisiae deletion strains, locus YLR357W, strain rsc2, stronger effect = lower value
  normalized growth: 1.02
S. cerevisiae deletion strains, locus YLR370C, strain arc18, stronger effect = lower value
  normalized growth: 0.897 (active)
S. cerevisiae deletion strains, locus YLR371W, strain rom2, stronger effect = lower value
  normalized growth: 0.929
S. cerevisiae deletion strains, locus YLR384C, strain iki3, stronger effect = lower value
  normalized growth: 0.949
S. cerevisiae deletion strains, locus YLR418C, strain cdc73, stronger effect = lower value
  normalized growth: 0.614 (active)
S. cerevisiae deletion strains, locus YML016C, strain PPZ1, stronger effect = lower value
  normalized growth: 0.915 (active)
S. cerevisiae deletion strains, locus YML032C, strain rad52, stronger effect = lower value
  normalized growth: 0.798 (active)
S. cerevisiae deletion strains, locus YML120C, strain ndi1, stronger effect = lower value
  normalized growth: 0.839 (active)
S. cerevisiae deletion strains, locus YML124C, strain tub3, stronger effect = lower value
  normalized growth: 0.936
S. cerevisiae deletion strains, locus YMR058W, strain fet3, stronger effect = lower value
  normalized growth: 0.742 (active)
S. cerevisiae deletion strains, locus YMR078C, strain ctf18, stronger effect = lower value
  normalized growth: 0.882 (active)
S. cerevisiae deletion strains, locus YMR125W, strain sto1, stronger effect = lower value
  normalized growth: 0.925
S. cerevisiae deletion strains, locus YMR129W, stronger effect = lower value
  normalized growth: 0.899 (active)
S. cerevisiae deletion strains, locus YMR205C, strain PFK2, stronger effect = lower value
  normalized growth: 0.779 (active)
S. cerevisiae deletion strains, locus YMR223W, strain ubp8, stronger effect = lower value
  normalized growth: 0.878 (active)
S. cerevisiae deletion strains, locus YMR231W, strain pep5, stronger effect = lower value
  normalized growth: 0.928 (active)
S. cerevisiae deletion strains, locus YMR263W, strain SAP30, stronger effect = lower value
  normalized growth: 0.81 (active)
S. cerevisiae deletion strains, locus YMR307W, strain GAS1, stronger effect = lower value
  normalized growth: 0.651
S. cerevisiae deletion strains, locus YNL067W, strain RPL9B, stronger effect = lower value
  normalized growth: 0.86 (active)
S. cerevisiae deletion strains, locus YNL071W, strain lat1, stronger effect = lower value
  normalized growth: 0.705 (active)
S. cerevisiae deletion strains, locus YNL128W, strain TEP1, stronger effect = lower value
  normalized growth: 0.757 (active)
S. cerevisiae deletion strains, locus YNL153C, strain GIM3, stronger effect = lower value
  normalized growth: 0.811 (active)
S. cerevisiae deletion strains, locus YNL183C, strain NPR1, stronger effect = lower value
  normalized growth: 0.748 (active)
S. cerevisiae deletion strains, locus YNL209W, strain ssb2, stronger effect = lower value
  normalized growth: 0.867 (active)
S. cerevisiae deletion strains, locus YNL233W, strain BNI4, stronger effect = lower value
  normalized growth: 0.81 (active)
S. cerevisiae deletion strains, locus YNL248C, strain rpa49, stronger effect = lower value
  normalized growth: 0.902
S. cerevisiae deletion strains, locus YNL250W, strain rad50, stronger effect = lower value
  normalized growth: 0.87 (active)
S. cerevisiae deletion strains, locus YNL271C, strain bni1, stronger effect = lower value
  normalized growth: 0.883 (active)
S. cerevisiae deletion strains, locus YNL298W, strain CLA4, stronger effect = lower value
  normalized growth: 0.861 (active)
S. cerevisiae deletion strains, locus YNL307C, strain MCK1, stronger effect = lower value
  normalized growth: 0.754 (active)
S. cerevisiae deletion strains, locus YNL322C, strain KRE1 (second series), stronger effect = lower value
  normalized growth: 0.904 (active)
S. cerevisiae deletion strains, locus YNL322C, strain KRE1, stronger effect = lower value
  normalized growth: 0.857 (active)
S. cerevisiae deletion strains, locus YNR049C, strain mso1, stronger effect = lower value
  normalized growth: 0.94
S. cerevisiae deletion strains, locus YNR052C, strain pop2, stronger effect = lower value
  normalized growth: 0.842 (active)
S. cerevisiae deletion strains, locus YOL006C, strain TOP1, stronger effect = lower value
  normalized growth: 0.605
S. cerevisiae deletion strains, locus YOL012C, strain htz1
  normalized growth: 0.461
S. cerevisiae deletion strains, locus YOL147C, strain pex11, stronger effect = lower value
  normalized growth: 0.869 (active)
S. cerevisiae deletion strains, locus YOR001W, strain rrp6, stronger effect = lower value
  normalized growth: 0.855 (active)
S. cerevisiae deletion strains, locus YOR061W, strain CKA2, stronger effect = lower value
  normalized growth: 0.92
S. cerevisiae deletion strains, locus YOR069W, strain VPS5, stronger effect = lower value
  normalized growth: 0.911 (active)
S. cerevisiae deletion strains, locus YOR070C, strain gyp1, stronger effect = lower value
  normalized growth: 0.814 (active)
S. cerevisiae deletion strains, locus YOR080W, strain dia2, stronger effect = lower value
  normalized growth: 0.926
S. cerevisiae deletion strains, locus YOR083W, strain WHI5, stronger effect = lower value
  normalized growth: 0.822 (active)
S. cerevisiae deletion strains, locus YOR106W, strain vam3, stronger effect = lower value
  normalized growth: 0.784 (active)
S. cerevisiae deletion strains, locus YOR136W, strain idh2, stronger effect = lower value
  normalized growth: 0.93
S. cerevisiae deletion strains, locus YOR144C, strain elg1, stronger effect = lower value
  normalized growth: 0.927 (active)
S. cerevisiae deletion strains, locus YOR184W, strain ser1, stronger effect = lower value
  normalized growth: 0.705 (active)
S. cerevisiae deletion strains, locus YOR231W, strain MKK1, stronger effect = lower value
  normalized growth: 0.745 (active)
S. cerevisiae deletion strains, locus YOR265W, strain rbl2, stronger effect = lower value
  normalized growth: 0.913 (active)
S. cerevisiae deletion strains, locus YOR270C, strain vph1, stronger effect = lower value
  normalized growth: 0.633 (active)
S. cerevisiae deletion strains, locus YOR290C, strain snf2, stronger effect = lower value
  normalized growth: 0.847 (active)
S. cerevisiae deletion strains, locus YOR316C, strain cot1, stronger effect = lower value
  normalized growth: 0.94
S. cerevisiae deletion strains, locus YPL051W, strain arl3, stronger effect = lower value
  normalized growth: 0.818 (active)
S. cerevisiae deletion strains, locus YPL078C, strain atp4, stronger effect = lower value
  normalized growth: 0.796 (active)
S. cerevisiae deletion strains, locus YPL106C, strain sse1, stronger effect = lower value
  normalized growth: 0.894
S. cerevisiae deletion strains, locus YPL240C, strain hsp82, stronger effect = lower value
  normalized growth: 0.949
S. cerevisiae deletion strains, locus YPL241C, strain CIN2, stronger effect = lower value
  normalized growth: 0.924 (active)
S. cerevisiae deletion strains, locus YPL256C, strain CLN2, stronger effect = lower value
  normalized growth: 0.704 (active)
S. cerevisiae deletion strains, locus YPR119W, strain clb2, stronger effect = lower value
  normalized growth: 0.927 (active)
S. cerevisiae deletion strains, locus YPR141C, strain kar3, stronger effect = lower value
  normalized growth: 0.907 (active)
S. cerevisiae deletion strains, locus YPR163C, strain tif3, stronger effect = lower value
  normalized growth: 0.958
S. cerevisiae deletion strains, locus YPR167C, strain met16, stronger effect = lower value
  normalized growth: 0.909 (active)
S. cerevisiae deletion strains, strain wtn01, stronger effect = lower value
  normalized growth: 0.818 (active)
S. cerevisiae strains, strain wild type, stronger effect = lower value
  normalized growth: 0.852 (active)
